Most compounds without a hit are left out; they make up all but 2.3% or so of the library.
M1 antag – antagonists of human M1 muscarinic receptor | P11229 | CHO-K1 hM1, Fluo-8 calcium fluorescence, ACh EC80 antagonist | inhibition, % at 3 µM | hit rate 1.3% among 360,000;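 active means percent inhibition above its own plate's cutoff, namely the mean of that plate's compound wells plus 3 SD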;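 further: peak over basal fluorescence ratio during 140 s after agonist addition; 0% = ACh EC80 plus DMSO and 100% = DMSO alone without agonist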
Target sequence (P11229 whole entry, looked up): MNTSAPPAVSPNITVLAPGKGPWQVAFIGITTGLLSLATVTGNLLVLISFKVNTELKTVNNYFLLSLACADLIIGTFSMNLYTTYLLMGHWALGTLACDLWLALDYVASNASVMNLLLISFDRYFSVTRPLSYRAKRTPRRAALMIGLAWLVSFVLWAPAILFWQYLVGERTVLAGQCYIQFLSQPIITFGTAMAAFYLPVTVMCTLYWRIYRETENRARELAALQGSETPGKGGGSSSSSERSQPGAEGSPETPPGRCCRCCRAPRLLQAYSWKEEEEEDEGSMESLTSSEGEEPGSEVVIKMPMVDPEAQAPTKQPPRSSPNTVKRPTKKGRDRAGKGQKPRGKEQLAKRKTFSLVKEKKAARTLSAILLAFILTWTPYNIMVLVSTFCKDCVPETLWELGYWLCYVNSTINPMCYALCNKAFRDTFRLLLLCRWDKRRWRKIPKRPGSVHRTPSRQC
M1 ag parental – counter-screen for M1 agonists: effect in parental CHO-K1 cells | Fluo-8 calcium fluorescence; scaled to maximal ATP response, vehicle zero | activation, % at 3 µM | hit rate 0.48% among 360,000 | AID 602248; in the data active means activation above about 15%;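 further: untransfected CHO-K1 host cells lacking M1 receptor as counterscreen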
CHO-K1 Ca antag – nonselective inhibitor or artifact in parental CHO-K1 cells. ATP-induced calcium, Fluo-8 fluorescence. inhibition, % at 3 µM. hit rate 0.6% among 360,000. AID 602250;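 active means inhibition above a per-plate cutoff, the plate's mean sample inhibition plus 3 SD, cut at about 24% in these data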;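 further: 0% = DMSO plus EC80 ATP and 100% = DMSO alone without ATP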
M1 PAM – human CHRM1 positive allosteric modulation; P11229; CHO-K1 hM1, Fluo-8 calcium fluorescence, ACh EC20; 0% = ACh EC20, 100% = maximal ACh; activation, % at 3 µM; hit rate 0.088% among 360,000; in the data active means activation above about 19%, passing the limit was not always enough
M1 ag – human M1 muscarinic receptor agonism | AID 588814 | hit rate 0.33% among 360,000 | CHO-K1 hM1, Fluo-8 calcium fluorescence, agonist mode; 0% DMSO, 100% acetylcholine EC100 | P11229 | activation, % at 3 µM;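 active means activation above the run's mean compound activation plus 3 SD, cut at about 16% in these data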;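 further: peak over basal fluorescence ratio within a 140 s kinetic read after compound addition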
M1 PAM parental – counter-screen for M1 PAMs: effect in parental CHO-K1 cells. ATP EC20, Fluo-8 calcium fluorescence; 0% at ATP EC20, 100% at ATP max. activation, % at 3 µM. hit rate 0.02% among 360,000. AID 602247;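 active means activation above the run cutoff, the mean activation of all test compounds plus 3 SD, cut at about 40% in these data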;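 further: peak over basal fluorescence ratio in a 140 s read after ATP addition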
* marks the source's active call; other numbers are inactive results; . = no result shown; + = active, no number.

SMILES	M1 antag	M1 ag parental	CHO-K1 Ca antag	M1 PAM	M1 ag	M1 PAM parental
COc1ccc(Cl)cc1NC(=O)NCC1CCN(Cc2cc(C)ccc2C)CC1	-4.4	15.6*	-9.4	5.0	-4.8	9.7
O=C(O)/C=C/C(=O)N1CCN(S(=O)(=O)c2cc(C(F)(F)F)ccc2Cl)CC1	5.2	-0.6	3.8	4.0	-0.6	-7.2
S=C(c1ccc(-c2ccc(Cl)cc2)o1)N1CCCCC1	1.3	-1.1	-29.9	-2.6	-2.3	4.0
NC(=O)c1cc(-c2ccccc2)sc1NC(=O)CN1CCCCC1	-2.1	0.2	24.9*	-6.1	-3.2	-11.8
Fc1ccccc1CN1CCCN(C(=S)Nc2cccc(Cl)c2)C1	28.7*	8.1	18.9	-13.1	9.9	-9.5
CCOC(=O)CN(c1ccccc1C)S(=O)(=O)c1ccc(Cl)cc1	16.6	1.9	3.4	-7.8	-6.2	-8.7
COC(=O)Cc1ccc(OC(=O)CCS(=O)(=O)c2ccc(C)cc2)cc1	-4.0	1.0	-9.2	5.4	-4.8	1.4
O=C(C1CCC1)N1CCN(c2cccc(C(F)(F)F)c2)CC1	-22.8	1.6	-8.6	5.8	-3.5	8.1
Cc1ccc(-c2cccc(CN3CCN(C4CCN(C(C)C)CC4)C(CCO)C3)c2)o1 (stereo not drawn)	31.3*	-0.2	6.3	-11.3	-4.0	-8.9
CCc1nnc(NC(=O)CCC(=O)N2CCN(Cc3ccc(F)cc3)CC2)s1	-8.9	0.3	-2.9	-2.4	16.0*	-8.5
COc1ccc(-n2nc(C(=O)NCC(=O)NCCCN3CCCCCC3)c3ccccc3c2=O)cc1Cl	50.1*	-0.1	-19.6	-23.4	-0.5	16.5
CNc1snc(C)c1C(=O)OCC(=O)c1ccc(OC)c(F)c1	40.4*	14.4	18.4	-17.0	0.4	-21.0
Cc1sc2ncnc(NCc3ccccc3)c2c1C	21.7	6.6	11.7	-2.2	-0.8	6.9
COC(=O)c1ccc(/C=N/NC(=O)c2ccc3nc[nH]c3c2)cc1	15.1	2.6	-5.3	-5.8	0.1	-1.5
Cc1cccc(OCCC(=O)Nc2ccc(C)c(S(=O)(=O)N3CCCCC3)c2)c1	8.7	8.9	10.2	-15.2	-4.9	1.0
Cc1sc2ncnc(N3CCC(C(=O)N(C)CC(=O)Nc4ccccc4Br)CC3)c2c1C	34.7*	9.8	-0.4	-9.8	0.5	4.2
Cc1cccc(N(CC(=O)N/N=C/c2ccc(C(=O)O)cc2)S(=O)(=O)c2ccccc2)c1C	-6.5	0.4	-7.5	3.4	-2.9	18.7
NCCCCNCCCN	62.0	0.0	-18.1	-28.8	79.3*	27.8
OC(c1ccccc1)c1nc(-c2cccc(C(F)(F)F)c2)cs1 (stereo not drawn)	-9.0	0.7	-17.4	1.0	-5.0	4.7
Cc1cc(C(=O)CN2C(=O)NC(CC(C)C)C2=O)c(C)n1C1CC1 (stereo not drawn)	-4.0	0.8	7.0	2.0	-0.9	-5.5
O=C(c1cc(COc2cccc(C(F)(F)F)c2)on1)N1CCC(Oc2cccnc2)CC1	37.2*	13.7	24.2*	-13.7	1.6	-24.8
Cc1ccc(OCCn2cc(/C(N)=N/O)c3ccccc32)cc1C	8.9	-0.2	28.3*	1.8	-2.2	-9.1
N#CCCN=C(NS(=O)(=O)c1ccccc1)c1ccccc1	-22.7	1.2	-5.5	27.7*	1.0	4.7
CCCCNC(=O)C1(C)CCCCN1Cc1ccccc1-c1ccccc1 (stereo not drawn)	31.2*	0.3	-14.6	-24.5	-7.3	14.8
Cc1nc2ccc(S(=O)(=O)Nc3cccc(-c4nc5cccnc5s4)c3)cc2s1	23.7	5.5	30.0*	-16.4	3.0	-8.5
SMILES	M1 antag	M1 ag parental	CHO-K1 Ca antag	M1 PAM	M1 ag	M1 PAM parental
O=C(OCc1ccccc1)N1Cc2ccnnc2CC1c1ccccc1Br (stereo not drawn)	8.7	0.3	32.5*	-1.2	-4.7	0.1
Cc1cc(C)c2c(=O)[nH]c(SCC(=O)N3CCOCC3)nc2n1	11.7	16.9*	16.6	-3.9	-3.2	-0.2
CNS(=O)(=O)c1ccc(NC(=O)c2ccccn2)cc1	-3.0	0.8	-3.0	10.4	2.6	0.2
CC(/C=N/n1c(-c2n[nH]c3c2CCC3)n[nH]c1=S)=C\c1ccco1	67.1*	0.2	-9.3	-26.5	-6.1	18.3
O=C(NC1CCCCC1)C1COc2ccccc2O1 (stereo not drawn)	45.9*	0.5	-3.2	-25.7	-7.3	3.4
O=C(CCS(=O)(=O)c1ccc(Br)cc1)Nc1ccccn1	18.5	0.9	24.5*	-11.0	0.3	-15.6
O=C(NCCCN1CCOCC1)/C(=C/c1ccc(F)cc1)NC(=O)c1ccccc1	-3.0	0.5	-11.2	5.5	-3.4	16.9
COc1cccc(OC)c1OCCCN1CCC(Cc2ccccc2)CC1	45.3*	5.5	13.0	-24.1	-5.3	-16.5
O=c1ccc2c(-c3ccccc3)c3ccc(O)cc3oc-2c1	104.3*	532.9*	93.0*	-30.3	+	-11.4
O=C(O)/C=C/C(=O)Nc1ccc(Oc2ccccc2)cc1	-21.4	0.8	-13.2	8.4	-5.0	21.1
COc1ccc(CCNC(=O)CCc2ccc(S(=O)(=O)NCC(C)C)cc2)cc1OC	-4.9	0.5	-21.4	4.2	-3.0	20.5
CC(C(O)C12CC3CC(CC(C3)C1)C2)N1CCCCC1 (stereo not drawn)	59.5*	-0.1	-4.2	-28.2	-10.1	6.2
CCCCCCCCN1C(=O)[C@H](CC(=O)NCCC(C)C)C[C@@]2(C(=O)OC)CCCCC=C12	.	-0.6	-10.3	.	.	0.4
CCc1nnc(NC(=O)CSc2nc3ccc(OC)cc3[nH]2)s1	-3.1	-0.1	-3.0	1.7	-6.3	8.9
O=C(C1CCC(CNc2nc(=S)[nH]c3ccccc23)CC1)N1CCN(c2ccc(F)cc2)CC1 (stereo not drawn)	32.6*	-0.4	-2.4	-12.6	-7.4	-9.8
CCn1cnc2sc(C(=O)Oc3cccc(C)c3)c(C)c2c1=O	-5.3	15.1*	2.8	16.0	-8.0	17.4
COc1cccc(CNc2ccc(F)c([N+](=O)[O-])c2)c1O	89.9*	3.5	13.3	-14.6	2.5	-16.4
CC(/C=N/NC(=O)CCn1nnc2ccccc21)=C\c1ccccc1	2.2	1.0	-3.3	1.6	-4.7	2.3
CN(C)c1ccc(/C=C/C(=O)c2cccc(Br)c2)cc1	81.5*	53.5*	39.8*	-33.4	163.8*	4.8
